T cruzi growth-1 – blocks T. cruzi growth in NIH3T3 culture. T. cruzi beta-gal in NIH3T3, GalScreen luminescence, 90 h. inhibition, % at 8.34 µM. actives 5.9% (n = 77,000). AID 624255;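 active means mean inhibition above about 93%, with at least 55% of replicates each passing it, limit read from the data, passing the limit was not always enough; inconclusive means only one of those two conditions holds; inactive means neither condition holds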
Pf Dd2 growth – blocks growth of Plasmodium falciparum Dd2 parasites; actives 2.3% (n = 94,000); P. falciparum Dd2 growth, SYBR Green, 72 h; stronger effect = lower value; activity change, % at 10 µM; in the data active means activity change below about -80%; inconclusive means no clear call, values can overlap the other calls
C diff growth – blocks growth of Clostridium difficile; growth activity, negative = inhibition, % at 16 µg/mL (by protocol); Clostridium difficile clinical isolate growth, OD600, 24 h; stronger effect = lower value; actives 0.25% (n = 86,000); AID 1259249;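 active means mean growth activity at or below -80% and every replicate also at or below -80%; inconclusive means mean at or below -80% but some replicate above -80%; inactive means mean growth activity above -80%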;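 further: 0% = DMSO wells and -100% = levofloxacin 16 µg/mL wells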
T cruzi growth-2 – Trypanosoma cruzi proliferation inhibition | shares compounds with T cruzi growth-1 | T. cruzi beta-gal in NIH3T3, GalScreen luminescence, 90 h | inhibition, % at 8.35 µM | actives 72% (n = 5,600);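 active means mean replicate inhibition above about 95% and at least 55% of replicates individually reaching it, limit read from the data; inconclusive means only one of the two criteria is met; inactive means neither criterion is met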
T cruzi growth-3 – Trypanosoma cruzi proliferation inhibition; shares compounds with T cruzi growth-1; actives 21% (n = 5,600); T. cruzi beta-gal in NIH3T3, GalScreen luminescence, 90 h; inhibition, % at 2.09 µM;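 active means mean inhibition above about 95%, with at least 55% of replicates also reaching it, limit read from the data; inconclusive means meets just one of the two conditions; inactive means meets neither condition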;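 further: plate controls were neutral control median for no effect and positive control median for full effect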
3T3 cytotox – NIH/3T3 (mouse) viability loss | shares compounds with T cruzi growth-1 | NIH/3T3 viability, CellTiter-Glo ATP luminescence, 90 h | cytotoxicity (signal decrease), % at 8.35 µM | actives 14% (n = 5,600) | AID 651742;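 active means mean signal decrease across replicates above about 35% based on untreated-well scatter, with enough replicates individually passing, limit read from the data; inconclusive means no rule stated though some were filed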;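 further: 0% = median of neutral control wells and 100% = median of positive control wells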
NIH3T3 tox 2 – cytotoxicity in mouse NIH/3T3 fibroblasts. shares compounds with T cruzi growth-1. NIH/3T3 viability, CellTiter-Glo ATP luminescence, 90 h. inhibition, % at 24.9 µM. actives 56% (n = 5,600). AID 651744;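 active means mean loss of cell viability signal at or above a set limit, and enough replicates individually reaching it; inconclusive means meets only the mean limit or only the replicate share; inactive means meets neither condition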;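 further: 0% = median of neutral control wells and 100% = median of positive control wells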
Numbers without * were called inactive. This is a sample that favours compounds with a hit; in the whole collection about 6.8% have one here.

How did COc1ccc2c3c(n(C)c2c1)[C@H](CO)NCC31CCN(S(=O)(=O)c2ccccc2)CC1 do in these assays?
Pf Dd2 growth: -48; C diff growth: -4

Results for Cc1ccc(S(=O)(=O)Nc2ccc3c(c2)C(=O)N([C@H](C)CO)C[C@@H](C)[C@@H](CN(C)Cc2ccc(Cl)c(Cl)c2)O3)cc1 ?
T cruzi growth-1: inconclusive; Pf Dd2 growth: -2; C diff growth: 12; T cruzi growth-2: 95*; T cruzi growth-3: 56; 3T3 cytotox: 65*; NIH3T3 tox 2: 105*

What do the screens show for `CCCNC(=O)Nc1ccc2c(c1)C(=O)N(C)C[C@H](OC)[C@H](C)CN(C(=O)C1CCC1)[C@@H](C)CO2`?
T cruzi growth-1: 17

How did COCC(=O)N1CC[C@@H]2[C@H]1c1cc(C#Cc3ccc(OC)cc3)ccc1N[C@@H]2CO do in these assays?
T cruzi growth-1: 42; Pf Dd2 growth: -18; C diff growth: -20

How did C[C@@H]1CN([C@@H](C)CO)C(=O)c2cc(NS(=O)(=O)c3ccc(F)cc3)ccc2O[C@@H](C)CCCCO[C@H]1CN(C)C(=O)Nc1cccc2ccccc12 do in these assays?
T cruzi growth-1: 100*; Pf Dd2 growth: -86*; C diff growth: -8; T cruzi growth-2: 108*; T cruzi growth-3: 33; 3T3 cytotox: -21; NIH3T3 tox 2: -16

How did C/C=C/c1ccc2c(c1)O[C@H](CN(C)Cc1ccccc1F)[C@H](C)CN([C@H](C)CO)S2(=O)=O do in these assays?
T cruzi growth-1: 109*; Pf Dd2 growth: -1; C diff growth: 4; T cruzi growth-2: 102*; T cruzi growth-3: 69; 3T3 cytotox: 27; NIH3T3 tox 2: 105*

What do the screens show for `Cc1ccc(S(=O)(=O)Nc2ccc3c(c2)C(=O)N([C@@H](C)CO)C[C@H](C)[C@H](CN(C)C(=O)NC2CCCCC2)OCCCC[C@H](C)O3)cc1`?
T cruzi growth-1: 78; Pf Dd2 growth: -53; C diff growth: -1

How did C[C@H](CO)N1C[C@H](C)[C@H](CN(C)Cc2cccc(C(F)(F)F)c2)Oc2ncc(C#Cc3ccc(F)cc3)cc2C1=O do in these assays?
Pf Dd2 growth: -33; C diff growth: 9

How did C[C@H](CO)N1C[C@H](C)[C@@H](CN(C)C(=O)C2CCOCC2)Oc2cc(C3=CCCC3)ccc2S1(=O)=O do in these assays?
T cruzi growth-1: inconclusive; Pf Dd2 growth: -24; C diff growth: -3; T cruzi growth-2: 67; T cruzi growth-3: 6; 3T3 cytotox: 20; NIH3T3 tox 2: 29*

Results for C[C@H]1CN([C@@H](C)CO)C(=O)Cc2cc(NS(=O)(=O)c3cn(C)cn3)ccc2O[C@H]1CN(C)C(=O)Nc1ccc2c(c1)OCO2 ?
T cruzi growth-1: -103; Pf Dd2 growth: -60; C diff growth: 2

Results for N#C[C@@H]1N[C@H](CO)[C@@H]1c1ccc(C#CC2CCCC2)cc1 ?
T cruzi growth-1: 34; Pf Dd2 growth: 29; C diff growth: 5

Results for C[C@H](CO)N1C[C@H](C)[C@H](CN(C)Cc2ccc(-c3ccccc3)cc2)Oc2ccc(NC(=O)CCN3CCOCC3)cc2CC1=O ?
T cruzi growth-1: 18; Pf Dd2 growth: -9; C diff growth: 4

How did CCN1[C@H](C(=O)N(C)C)[C@@H](CO)[C@@H]2Cn3c(ccc(-c4cccc(C(=O)N(C)C)c4)c3=O)[C@@H]21 do in these assays?
T cruzi growth-1: 100*; C diff growth: -3; T cruzi growth-2: 51; T cruzi growth-3: 18; 3T3 cytotox: 8; NIH3T3 tox 2: -6

What do the screens show for `CO[C@@H]1CN(C)C(=O)c2ccc(NS(=O)(=O)c3ccccc3C)cc2OC[C@@H](C)N(S(=O)(=O)c2ccccc2)C[C@H]1C`?
T cruzi growth-1: 46; Pf Dd2 growth: -55

How did O=C(c1ccccn1)N1CC[C@@H]2[C@@H](CO)Nc3ccc(-c4ccc(F)cc4)cc3[C@@H]21 do in these assays?
T cruzi growth-1: 112*; Pf Dd2 growth: 21; C diff growth: -9; T cruzi growth-2: 105*; T cruzi growth-3: 80; 3T3 cytotox: 7; NIH3T3 tox 2: 16

How did COCC(=O)N(C)C[C@@H]1Oc2ncc(C#CCC3CCCC3)cc2C(=O)N([C@H](C)CO)C[C@@H]1C do in these assays?
T cruzi growth-1: 49; Pf Dd2 growth: -4; C diff growth: -14

What do the screens show for `COc1ccc(S(=O)(=O)Nc2ccc3c(c2)C(=O)N([C@H](C)CO)C[C@@H](C)[C@@H](CN(C)S(=O)(=O)c2cccs2)OCCCC[C@H](C)O3)cc1`?
T cruzi growth-1: 100*; Pf Dd2 growth: -68; C diff growth: -11; T cruzi growth-2: 90; T cruzi growth-3: 15; 3T3 cytotox: -23; NIH3T3 tox 2: -17

Results for CC=Cc1ccc2n(c1=O)C[C@H]1[C@H](CO)[C@@H](C(=O)NC3CCCCC3)N(C(=O)C3CC3)[C@@H]21 (mixture of isomers) ?
T cruzi growth-1: 12; C diff growth: 1

Results for C[C@@H]1CCCCO[C@@H](CN(C)Cc2ccccc2)[C@H](C)CN([C@H](C)CO)C(=O)c2cc(NS(=O)(=O)c3ccc(Cl)cc3)ccc2O1 ?
T cruzi growth-1: 90; Pf Dd2 growth: -26; C diff growth: -5

How did CN1C(=O)c2cc(NC(=O)C3CC3)ccc2OC[C@H]2O[C@H](CC(=O)NC3CCC3)CC[C@@H]21 do in these assays?
T cruzi growth-1: -21; Pf Dd2 growth: -69; C diff growth: -4

What do the screens show for `O=C(c1ccc(F)cc1)N1CC(=O)N2[C@H](C1)[C@H](c1ccc(-c3cccnc3)cc1)[C@@H]2CO`?
Pf Dd2 growth: -6; C diff growth: -3

Results for C[C@H](CO)N1C[C@H](C)[C@@H](CN(C)Cc2ccccc2)Oc2cc(C#Cc3ccccn3)ccc2S1(=O)=O ?
T cruzi growth-1: 106; Pf Dd2 growth: -12; C diff growth: -14

Results for N#C[C@@H]1[C@H](c2ccccc2)[C@@H](CO)N1C(=O)c1cc(Cl)cc(Cl)c1 ?
T cruzi growth-1: 38; Pf Dd2 growth: -19; C diff growth: -1

Results for C[C@@H]1CN([C@@H](C)CO)C(=O)c2cc(NS(=O)(=O)c3ccccc3)ccc2O[C@H]1CN(C)Cc1ccc(C(F)(F)F)cc1 ?
T cruzi growth-1: 94; Pf Dd2 growth: 10; C diff growth: 5

How did C[C@@H]1CN([C@H](C)CO)C(=O)c2ccccc2-c2ccccc2CO[C@@H]1CN(C)C(=O)Cc1ccccc1 do in these assays?
T cruzi growth-1: 102*; Pf Dd2 growth: 0; C diff growth: -4; T cruzi growth-2: 21; T cruzi growth-3: -53; 3T3 cytotox: -2; NIH3T3 tox 2: 11

High-throughput results: PubChem, Broad Institute
